The campaign covered roughly 5,500 compounds. About 2,000 (36%) were called active. About 18% were inconclusive and are not listed. No stated cut-off is given here; in the data, active means normalized growth mostly below about 0.91 (no sharp cut-off); inconclusive means no clear call, values can overlap the other calls; inactive means mostly above about 0.92. Some of the results follow.
Assay: chemical genetic growth profiling, strain panel (AID 1159580);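 further: tested at 20 µM; growth read once vehicle control cultures reached saturation at 30 °C; 1 = growth at the plate median or of vehicle wells; lower values mean less growth of the strain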
Conditions: S. cerevisiae deletion strains, growth OD
[1] = locus YBR021W, strain FUR4, hits give low values
[2] = locus YBR229C, strain ROT2, hits give low values
[3] = locus YCL029C, strain bik1, hits give low values
[4] = locus YDL035C, strain GPR1, hits give low values
[5] = locus YDL074C, strain BRE1, hits give low values
[6] = locus YDL101C, strain DUN1, hits give low values
[7] = locus YDL185W, strain tfp1, hits give low values
[8] = locus YDL192W, strain arf1, hits give low values
[9] = locus YDR101C, strain arx1, hits give low values
[10] = locus YDR162C, strain NBP2, hits give low values
[11] = locus YDR318W, strain mcm21, hits give low values
[12] = locus YDR388W, hits give low values
[13] = locus YDR502C, strain sam2, hits give low values
[14] = locus YEL061C, strain CIN8, hits give low values
[15] = locus YER110C, hits give low values
[16] = locus YER155C, strain BEM2, hits give low values
[17] = locus YER167W, strain BCK2, hits give low values
[18] = locus YGL078C, strain dbp3, hits give low values
[19] = locus YGL086W, strain mad1, hits give low values
[20] = locus YGL248W, strain PDE1, hits give low values
[21] = locus YGR078C, strain PAC10, hits give low values
[22] = locus YGR135W, strain pre9, hits give low values
[23] = locus YGR252W, strain gcn5, hits give low values
[24] = locus YHR030C, strain SLT2, hits give low values
[25] = locus YHR079C, strain IRE1 (second series), hits give low values
[26] = locus YHR094C, strain hxt1, hits give low values
[27] = locus YHR129C, strain ARP1, hits give low values
[28] = locus YHR200W, strain rpn10, hits give low values
[29] = locus YIL066C, strain RNR3, hits give low values
[30] = locus YIL073C, strain SPO22, hits give low values
[31] = locus YIL125W, strain kgd1, hits give low values
[32] = locus YIR030C, strain dcg1, hits give low values
[33] = locus YJL095W, strain BCK1, hits give low values
[34] = locus YJL134W, strain LCB3, hits give low values
[35] = locus YJL168C, strain set2, hits give low values
[36] = locus YJL187C, strain SWE1 (second series), hits give low values
[37] = locus YJR043C, strain POL32, hits give low values
[38] = locus YJR075W, strain HOC1, hits give low values
[39] = locus YKL009W, strain mrt4, hits give low values
[40] = locus YKL068W, hits give low values
[41] = locus YKL085W, strain MDH1 (second series), hits give low values
[42] = locus YKL085W, strain MDH1, hits give low values
[43] = locus YKR001C, strain vps1, hits give low values
[44] = locus YLR039C, strain RIC1, hits give low values
[45] = locus YLR058C, strain SHM2, hits give low values
[46] = locus YLR102C, strain apc9, hits give low values
[47] = locus YLR262C, strain YPT6, hits give low values
[48] = locus YLR268W, strain sec22, hits give low values
[49] = locus YLR330W, strain CHS5, hits give low values
[50] = locus YLR342W, strain FKS1 (second series), hits give low values
[51] = locus YLR371W, strain rom2, hits give low values
[52] = locus YLR418C, strain cdc73, hits give low values
[53] = locus YML016C, strain PPZ1, hits give low values
[54] = locus YML032C, strain rad52, hits give low values
[55] = locus YML124C, strain tub3, hits give low values
[56] = locus YMR078C, strain ctf18, hits give low values
[57] = locus YMR223W, strain ubp8, hits give low values
[58] = locus YMR307W, strain GAS1, hits give low values
[59] = locus YNL067W, strain RPL9B, hits give low values
[60] = locus YNL128W, strain TEP1, hits give low values
[61] = locus YNL233W, strain BNI4, hits give low values
[62] = locus YNL250W, strain rad50, hits give low values
[63] = locus YNL271C, strain bni1, hits give low values
[64] = locus YNL298W, strain CLA4, hits give low values
[65] = locus YNL307C, strain MCK1, hits give low values
[66] = locus YNL322C, strain KRE1, hits give low values
[67] = locus YNR052C, strain pop2, hits give low values
[68] = locus YOL147C, strain pex11, hits give low values
[69] = locus YOR061W, strain CKA2, hits give low values
[70] = locus YOR069W, strain VPS5, hits give low values
[71] = locus YOR136W, strain idh2, hits give low values
[72] = locus YOR144C, strain elg1, hits give low values
[73] = locus YOR184W, strain ser1, hits give low values
[74] = locus YOR316C, strain cot1, hits give low values
[75] = locus YPR119W, strain clb2, hits give low values
[76] = locus YPR141C, strain kar3, hits give low values
[77] = locus YPR163C, strain tif3, hits give low values
[78] = locus YPR167C, strain met16, hits give low values
[79] = strain wtn01, hits give low values

Measured: normalized growth

CC(C)(O)[C@@H]1Cc2cc3ccc(=O)oc3cc2O1
inactive: [1] 1.03 | [2] 1 | [3] 1.01 | [4] 1.02 | [5] 1.04 | [6] 1.01 | locus YDL134C, strain PPH21, hits give low values 1 | [7] 1.02 | [8] 1.03 | [9] 1 | locus YDR150W, strain NUM1, hits give low values 1 | [10] 0.989 | [11] 1.01 | [12] 1.01 | [13] 1.04 | [14] 1 | [15] 1.01 | [16] 1 | [17] 1.02 | [18] 1.01 | [19] 1.03 | [20] 1.01 | [21] 1 | [22] 0.996 | locus YGR229C, strain SMI1, hits give low values 1.04 | [23] 0.991 | [24] 1.01 | [25] 1 | [26] 1.01 | [27] 1.01 | [28] 1.03 | [29] 1.01 | [30] 1.02 | [31] 1.02 | [32] 1.02 | [33] 1.03 | [34] 1.02 | [35] 1.03 | [36] 1.01 | [37] 1.01 | [38] 1.01 | [39] 1.01 | [40] 1.02 | [41] 1 | [42] 1 | [43] 1.01 | [44] 1.01 | [45] 1.01 | [46] 1.02 | [47] 0.995 | [48] 1.03 | [49] 1.01 | [50] 1.07 | [51] 1.02 | [52] 0.989 | [53] 1.01 | [54] 1.02 | [55] 1.02 | [56] 1.03 | [57] 0.997 | [58] 1.1 | [59] 0.999 | [60] 1.02 | [61] 1.02 | [62] 1 | [63] 1 | [64] 1.01 | [65] 1.03 | [66] 1.01 | [67] 1.01 | locus YOL012C, strain htz1 1.44 | [68] 1.01 | [69] 1.01 | [70] 1.01 | [71] 1.02 | [72] 1 | [73] 1 | [74] 1.05 | locus YPL241C, strain CIN2, hits give low values 1.01 | [75] 1.02 | [76] 1.01 | [77] 1.01 | [78] 1.03 | [79] 1.05

CC(C)C1COc2cc3oc(=O)ccc3cc2O1 (stereo not given)
inactive: [18] 0.976 | [31] 0.958 | [39] 0.916 | [40] 0.964 | [41] 0.945 | [42] 0.945 | [62] 0.989 | locus YOL012C, strain htz1 0.681 | [76] 0.959
active: [1] 0.0979 | [2] 0.837 | [3] 0.616 | [4] 0.389 | [5] 0.287 | [6] 0.293 | [7] 0.874 | [8] 0.0841 | [9] 0.714 | [10] 0.0569 | [11] 0.546 | [12] 0.241 | [13] 0.289 | [14] 0.17 | [15] 0.698 | [16] 0.592 | [17] 0.503 | [19] 0.589 | [20] 0.257 | [21] 0.191 | [22] 0.366 | [23] 0.209 | [24] 0.0511 | [25] 0.89 | [26] 0.92 | [27] 0.396 | [28] 0.433 | [29] 0.223 | [30] 0.122 | [32] 0.701 | [33] 0.0654 | [34] 0.906 | [35] 0.834 | [36] 0.497 | [37] 0.218 | [38] 0.688 | [43] 0.0786 | [44] 0.106 | [45] 0.466 | [46] 0.887 | [47] 0.148 | [48] 0.443 | [49] 0.0515 | [50] 0.0669 | [51] 0.0882 | [52] 0.125 | [53] 0.381 | [54] 0.639 | [55] 0.738 | [56] 0.792 | [57] 0.44 | [58] 0.196 | [59] 0.711 | [60] 0.348 | [61] 0.285 | [63] 0.728 | [64] 0.754 | [65] 0.157 | [66] 0.0872 | [67] 0.145 | locus YOL006C, strain TOP1, hits give low values 0.152 | [68] 0.66 | [69] 0.101 | [70] 0.519 | [71] 0.842 | [72] 0.843 | [73] 0.262 | [74] 0.875 | [75] 0.336 | [77] 0.703 | [78] 0.636 | [79] 0.394

From PubChem BioAssay AID1159580 (chemical genetic matrix, 2015)
